Screens from PubChem.
D2 ag-1 = agonists of human D2 dopamine receptor (beta-arrestin) | P14416 | DiscoveRx PathHunter D2 beta-arrestin, luminescence, 90 min; 100% = 57 uM dopamine signal | activation, % (concentration not given with the values) | 0.084% of 360,000 active | AID 624465; in the data active = activation above about 40%; inconclusive = between about 15% and that limit
Target sequence (P14416 whole entry, looked up): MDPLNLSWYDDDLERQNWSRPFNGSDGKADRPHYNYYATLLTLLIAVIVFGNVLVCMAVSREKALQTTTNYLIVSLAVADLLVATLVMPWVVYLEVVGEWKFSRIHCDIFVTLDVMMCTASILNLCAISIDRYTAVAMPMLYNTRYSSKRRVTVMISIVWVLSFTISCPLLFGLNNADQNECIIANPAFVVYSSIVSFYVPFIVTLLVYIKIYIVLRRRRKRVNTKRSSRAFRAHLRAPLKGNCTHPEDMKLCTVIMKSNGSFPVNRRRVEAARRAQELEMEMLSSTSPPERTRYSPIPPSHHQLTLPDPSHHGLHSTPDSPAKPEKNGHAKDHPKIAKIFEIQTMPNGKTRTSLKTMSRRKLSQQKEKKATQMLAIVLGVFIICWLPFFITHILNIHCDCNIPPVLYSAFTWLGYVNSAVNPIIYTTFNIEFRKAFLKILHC
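DiscoveRx PathHunter D2 beta-arrestin cells (2,100/well) attached overnight, then compound-stimulated 90 min at 37 C in HBSS/10 mM HEPES/0.1% Tween-20 buffer; beta-galactosidase complementation read by luminescence after 1 h at ambient temperature. Dopamine 57 uM final (EC100) as control.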
D2 PAM-1 = positive allosteric modulators of human D2 dopamine receptor; P14416; HEK293 T-REx D2, calcium flux, EC20 dopamine potentiation; potentiation, % at 10 µM; 0.34% of 340,000 active; AID 485347;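 active = potentiation over 3 SD above the plate norm, cut at about 30% in these data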
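Calcium flux readout, no-wash dye, 1 read/s. Inducible HEK293 Trex D2 line, overnight 30 C. Compound alone 180 s (agonist flags), then EC20 dopamine, another 180 s to score potentiation.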
LDHA inh = inhibitors of human lactate dehydrogenase A. P00338. purified LDHA, NADH/diaphorase-resazurin fluorescence; stronger effect = lower value. activity change, % (values are at about 110 or 230 µM). 0.15% of 480,000 active; in the data active = activity change below about -30%; inconclusive = mostly about -25% to -30%
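Human LDH5 (2 nM) was incubated with 0.06 mM NADH and 0.2 mM pyruvate for 5 min at room temperature in Tris pH 7.4. Remaining NADH was coupled through diaphorase/resazurin, and resorufin fluorescence was read at 0 and 20 min.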
D2 PAM-2 = potentiates the human D2 dopamine receptor allosterically; P14416; DiscoveRx D2 beta-arrestin cells, luminescence, 90 min; 100% = 57 uM dopamine signal; potentiation, % (test concentration not listed); 0.23% of 360,000 active; in the data active = potentiation above about 50%; inconclusive = mostly about 30% to 49%
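PathHunter D2 cells, attached overnight at 37 deg C, received compound in DMSO plus dopamine at EC20 (50 nM final) for 90 min at 37 deg C. Beta-arrestin recruitment was read as luminescence after 1 h with detection reagent at ambient temperature.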
D2 antag = antagonizes the human D2 dopamine receptor; inhibition, % at 10 µM; 2% of 340,000 active; AID 485344; HEK293 TREx D2 cells, calcium flux, dopamine EC80; P14416; in the data active = inhibition above about 30%; inactive = below that, where a call was filed
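Inhibition of EC80 dopamine-driven calcium flux, recorded kinetically, defines activity here; cells are a tetracycline-induced HEK293 T-REx line expressing force-coupled D2.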
D2 ag-2 = D2 dopamine receptor (human) agonism | HEK293 T-REx D2 cells, calcium flux agonist mode | activation, % at 2 µM | 0.53% of 340,000 active;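 active = activation over 3 SD above normal in the single-dose calcium agonist read, cut at about 30% in these data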
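Agonism scored from kinetic calcium signal (1 read/sec, 180 s) following compound pin transfer, after a 10 s baseline. Cells: HEK293 Trex line expressing inducible D2 receptor coupled to calcium, dye-loaded after overnight culture at 30 C.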
D3 arrestin ag = activates human D3 dopamine receptor beta-arrestin recruitment; shares compounds with D2 ag-2; DiscoveRx D3 beta-arrestin cells, luminescence, 90 min; Potency, µM (titrated, usually from 76.9 µM), usual class: activators; 4% of 2,300 active; also: nearly all actives have a fitted effect of over 70% in size
D2 ag-3 = activates human D2 dopamine receptor in D3 counterscreen; 5.9% of 2,300 active; DiscoveRx PathHunter D2 beta-arrestin, luminescence, 90 min; response scale: percent relative to full dopamine signal; shares compounds with D2 ag-2; Potency, µM (titrated, usually from 76.9 µM), usual class: activators; also: nearly all actives have a fitted effect of over 70% in size
Each line names hits and unclear results; the compound was inactive in the other large screens (follow-up assays come after a bar, where shown). Sampled rows, rich in hits. Any-hit rate of the full collection: about 2.1%. Unless noted, calls follow the shape of the dose curve; as a rule, active = well fitted activation curve with a large enough effect; inconclusive = small, poorly fitted or top-dose-only effect; inactive = flat fitted curve, though single readings scatter.

CC(C)(C)c1cc(CCC(=O)NNC(=S)NC(=O)c2ccccc2)cc(C(C)(C)C)c1O	none (no result: D2 PAM-1, D2 antag, D2 ag-2) | D3 arrestin ag inactive | D2 ag-3 inactive
COc1cc(C2NC(=O)NC(C)=C2C(=O)OCc2ccc(C)cc2)cc(OC)c1OC (stereo not drawn)	D2 antag 35 | D3 arrestin ag inactive | D2 ag-3 inactive
O=C(CCN1CCN(c2ccccc2)CC1)N/N=C/c1ccccc1O	D2 antag 91, D2 ag-2 79 | D3 arrestin ag inactive | D2 ag-3 inconclusive
CCn1c(=O)cc(SCC(=O)NCCN2CCN(Cc3ccccc3)CC2)c2ccccc21	D2 ag-2 44 | D3 arrestin ag inactive | D2 ag-3 inactive
Cc1cc(=O)oc(C)c1C(=O)NCCCN1CCN(c2ccccc2F)CC1	D2 antag 47, D2 ag-2 58 | D3 arrestin ag inconclusive | D2 ag-3 inactive
CCOC(=O)c1sc(-c2ccc3c(c2)OCO3)cc1NC(=O)c1cnccn1	none (no result: D2 ag-1, D2 PAM-1, D2 PAM-2, D2 antag, D2 ag-2)
O=c1c2cccnc2[nH]c(=S)n1CCCN1CCN(c2ccc(F)cc2)CC1	D2 antag 100.8, D2 ag-2 53.7 | D3 arrestin ag inactive | D2 ag-3 inactive
Cc1cc(C(F)(F)F)nc(SC(C(=O)O)c2ccccc2)n1 (stereo not drawn)	none (no result: D2 ag-1, D2 PAM-1, D2 PAM-2, D2 antag, D2 ag-2)
Cc1cccc(NC(=O)c2nc[nH]c2C(=O)NCc2ccccc2)c1	none | D3 arrestin ag inactive | D2 ag-3 inactive
C/C(=N\O)c1ccco1	none | D3 arrestin ag inactive | D2 ag-3 inactive
N#Cc1ccccc1COC(=O)CCN=C1NS(=O)(=O)c2ccccc21	none (no result: D2 PAM-1, D2 antag, D2 ag-2)
O=C1NC(c2ccccc2)Nc2sc3c(c21)CCN(Cc1ccccc1)C3 (stereo not drawn)	none (no result: D2 ag-1, D2 PAM-1, D2 PAM-2, D2 antag, D2 ag-2)
Cc1ccc2oc(C(=O)NCc3ccc4c(c3)OCO4)cc(=O)c2c1	none (no result: D2 ag-1, D2 PAM-1, D2 PAM-2, D2 antag, D2 ag-2)
O=C(N[C@H]1CCC(=O)N(CCSc2ccc(Br)cc2)CC1)OCc1ccccc1	none | D3 arrestin ag inactive | D2 ag-3 inactive
NNC(=O)CCn1nnc2ccccc21	none (no result: D2 antag, D2 ag-2) | D3 arrestin ag inactive | D2 ag-3 inactive
Cc1ccc(NC2=NCC(=O)N2Cc2cccs2)cc1C	none (no result: D2 PAM-1, D2 antag, D2 ag-2) | D3 arrestin ag inactive | D2 ag-3 inactive
COc1ccc(/C=C/C(=O)NCC(=O)N/N=C/c2cc(Br)ccc2OC)cc1	D2 antag 69
COc1ccc(CNC(=O)[C@]2(C)CCC[C@@]3(C)C4CC[C@@]5(C)C[C@]4(CCC32)CC5=O)cc1 (stereo partly drawn)	none | D3 arrestin ag inactive | D2 ag-3 inactive
Cc1ccc(C(=O)NCCc2nnc3ccc(SCC(=O)Nc4c(C)cc(C)cc4C)nn23)cc1	none
Cc1ccc(C(=O)NC2Cc3ccccc3C2)cc1	none (no result: D2 ag-1, D2 PAM-1, D2 PAM-2, D2 antag, D2 ag-2)
CCC1(c2ccccc2)SC(=O)NC1=O (stereo not drawn)	none (no result: D2 PAM-1, D2 antag, D2 ag-2)
CCOc1ccc(-n2c(SCc3nc(-c4ccc(C)cc4)no3)nnc2-c2ccncc2)cc1	D2 ag-2 47 | D3 arrestin ag inactive | D2 ag-3 inactive
Cc1ccc(C)c(OCC(=O)NNC(=O)CCN2CCN(c3ccccc3)CC2)c1	D2 antag 80, D2 ag-2 78 | D3 arrestin ag inactive | D2 ag-3 inconclusive
Cn1c(=O)cc(SCC(=O)NCCCN2CCN(c3ccccc3F)CC2)c2ccccc21	D2 ag-1 inconclusive, D2 antag 92, D2 ag-2 75 | D3 arrestin ag inactive | D2 ag-3 inconclusive
CC(C)COc1ccc(C(=O)Nc2nonc2-c2ccc(OC(C)C)cc2)cc1	LDHA inh -30 (no result: D2 ag-1, D2 PAM-1, D2 PAM-2, D2 antag, D2 ag-2)
CC(NCC(O)COc1ccccc1)C1COc2ccccc2O1 (stereo not drawn)	D2 ag-1 inconclusive, D2 antag 64, D2 ag-2 65 | D3 arrestin ag inactive | D2 ag-3 inactive
Oc1ccc(N2CCN(Cc3ccc(OCCCN4CCCCC4)cc3)CC2)cc1	D2 ag-1 47, D2 antag 91, D2 ag-2 72 | D3 arrestin ag inconclusive | D2 ag-3 4.5µM
Cc1ccc(CN2CCN(Cc3cccn3-c3ccccn3)CC2CCO)cc1 (stereo not drawn)	none
COc1cc(OC)c2cc(C(=O)N/N=C/c3cccc(OC)c3O)[nH]c2c1	none
CC(C)(C)c1ccc(O)c(NC(=O)CC(C(=O)O)c2ccc(F)cc2)c1 (stereo not drawn)	none (no result: D2 ag-1, D2 PAM-1, D2 PAM-2, D2 antag, D2 ag-2)
Cc1sc2nc(C3CC3)nc(SCC(=O)N3CCCc4ccccc43)c2c1C	none (no result: D2 ag-1, LDHA inh, D2 PAM-2)
Nc1nccnc1C(=O)NCC(O)c1ccc(F)cc1F (stereo not drawn)	none (no result: D2 ag-1, D2 PAM-1, D2 PAM-2, D2 antag, D2 ag-2)
Cc1ccc2c(Cl)c(C(=O)Nc3ccc4c(c3)OCO4)sc2c1	D2 antag 34
CN(C)c1ccc(O)c2c1CC1CC3C(N(C)C)C(=O)C(C(N)=O)=C(O)[C@@]3(O)C(=O)C1=C2O (stereo partly drawn)	none (no result: D2 PAM-1, D2 antag, D2 ag-2)
c1ccc(-c2nnc3ccc(SCc4ccco4)nn23)cc1	none (no result: D2 ag-1, D2 PAM-1, D2 PAM-2, D2 antag, D2 ag-2)
CCOC(=O)Cc1csc(NC(=O)CN2CCOCC2)n1	none | D3 arrestin ag inactive | D2 ag-3 inactive
Oc1oc(-c2ccccc2)nc1C=NCc1ccncc1	D2 antag 30.7
O=C(Nc1ccccc1-n1cncn1)C1CC(=O)N(c2ccccc2Br)C1 (stereo not drawn)	none (no result: D2 ag-1, D2 PAM-1, D2 PAM-2, D2 antag, D2 ag-2)
CC(NCc1ccccc1)C1COc2ccccc2O1 (stereo not drawn)	D2 ag-2 38 | D3 arrestin ag inactive | D2 ag-3 inactive
O=C(Nc1ccccc1)c1nc[nH]c1C(=O)NCc1ccccc1	none | D3 arrestin ag inactive | D2 ag-3 inactive
